Several values for one entry are separate records, joined by “and”; a condition that tells them apart may be missing. Equal values may be shown once. The panel holds about 83,000 compounds, 20% with a hit somewhere; the sample as a whole holds those more often.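 Results are percent growth after 48 hours of single-concentration exposure. 100 means growth as in untreated cells, lower positive values show inhibition; negative values down to -100 show cell death.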 Activity calls are given as the source filed them.

The subject of the assay is TK-10 renal. As to the kind of experiment: NCI-60 one-dose screen, 48 h (100 = growth as untreated, 0 = no growth, -100 = all killed). Conditions: 10 µM unless noted. How it is done:
Growth inhibition of the TK-10 human tumor cell line is measured as a screen for anti-cancer activity. Cells are grown in 96 well plates and exposed to the test compound for 48 hours. Compounds are tested at a single concentration, which is 10^-5 M for most compounds. The reported endpoint is percent growth (GI% or GIPRCNT), where numbers from 0 - 100% represent growth inhibition, and numbers from -100% - 0 represent cell death. For example, a value of 40 represents 60% growth inhibition. A value of 0 means no net growth occurred over the course of the experiment. A value of -40 indicates 40% of cells at the beginning of the experiment died by the end of the experiment. A value of -100 means all cells are dead at the end of the experiment.
NCI-60 Human Tumor Cell Lines Screen was performed using the standard one-dose NCI protocol, which is described in more detail at https://dtp.cancer.gov/discovery_development/nci-60/default.htm.
Compounds with GIPRCNT values below 10 were considered active. Activity score was based on GIPRCNT using the following formula: […]
Score is 0 for GIPRCNT values of 100 or above, 50 for GIPRCNT values of 0, and 100 for GIPRCNT values of -100.
For `CC1(C)N=C(N)N=C(N)N1c1cccc(C(=O)Nc2cccc(S(=O)(=O)F)c2)c1`, the growth is 108% (inactive).
Under `O=C1NC(=O)C(CCC(=O)c2cccc3ccccc23)C(=O)N1` stands 106% [100 µM] (inactive) and 8.08% [100 µM] (active); under `CNC(=O)Oc1cccc(OC)c1`, 125% (inactive); under `CCN1CC2(CN(CC)C1=S)C(=O)NC(=O)NC2=O`, 98.5% (inactive).
For `CCN(CC)CCOc1c(C(C)C)cccc1C(C)C` the value was 110% (inactive).
Consider `COc1cc(CNCCc2ccc(Cl)cc2)cc(OC)c1O`, for which the growth was 79.6% (inactive).
Take `CC1(C)N=C(N)N=C(N)N1c1ccc(CCCCc2ccc(S(=O)(=O)F)cc2)cc1`: the growth was 14.1% (inactive).
Under `C#CC1(O)CCC2(C)C(CCC3C4CCC(=O)C4(C)CCC32)C1` (stereo not given) stands 91.7% (inactive); under `CC1COC(=O)C1` (stereo not given), 100% (inactive); under `CN(C)P1(N(C)C)=NP(N(C)C)(N(C)C)=NP(N(C)C)(N(C)C)=N1`, 95.3% (inactive).
Under `CC(=O)O[C@@H]1C2=C(C)C3(CC3)[C@@](C)(O)C(=O)C2=C[C@@]1(C)CO` stands 4.18% (active); under `n1nc(-c2nonc2-c2nn[nH]n2)n[nH]1`, 110% (inactive).
Under `CCC1([N+](=O)[O-])COP(=O)(NCc2cccnc2)OC1` (stereo not given) stands 109% (inactive); under `Oc1ccccc1OB(Oc1ccccc1O)N(CCCl)CCCl`, 98.9% (inactive).
As to `OC1CCCCC1N1CCC(c2ccccc2)CC1` (stereo not given), the growth was 99% (inactive).
For `O=C(O)CCC1N=C(c2cccc(O)c2)c2ccccc2NC1=O` (stereo not given) the value was 96.4% [30 µM] (inactive).
Consider `COc1cc(N(CCCl)CCCl)ccc1C=Nc1ccccc1C(=O)O`, for which the growth is 124% (inactive).
In the case of `Cc1nnc([S-])s1.[Au+].c1ccc([PH+](c2ccccc2)c2ccccc2)cc1`, the growth was -61.5% (active).
For `CNC(=O)Oc1ccccc1-c1ccccc1` the value was 90.5% (inactive).
As to `NC(=O)NC(=O)CI`, the growth was 88.6% (inactive).
For `CNC(=O)Oc1ccccc1` the value was 122% (inactive).
Under `CO[C@@H]1[C@H](OC(=O)NC(=O)CCl)CC[C@]2(CO2)[C@H]1[C@@]1(C)O[C@@H]1CC=C(C)C` stands 92.6% (inactive); under `CC1(C)CC2(CC(C)(C)c3cc(O)c(O)cc32)c2cc(O)c(O)cc21`, 117% (inactive).
For `COc1ccccc1N1CCN(CCc2c[nH]c3cc4c(cc23)OCO4)CC1` the value was 89.7% (inactive); for `CCOC(=O)c1cnc(SCc2ccc(Cl)c(Cl)c2)nc1N1CC1`, 71.9% (inactive).
Consider `COc1ccc(-c2ccc(OC)c(OC)c2OC)cc1`, for which the growth was 16.2% (inactive).
On to `CC(=O)O[C@H]1CCC2(C)C(=CCC3C2CCC2(C)/C(=N/OC(=O)c4ccc(N(CCCl)CCCl)cc4)CCC32)C1` (stereo not given in full), for which the growth was 79.8% (inactive).
Under `Nc1cccc2c1Oc1ccccc1O2` stands 115% (inactive); under `Cc1ccc(C[As+](c2ccccc2)(c2ccccc2)c2ccccc2)cc1`, 16.9% (inactive); under `CCN(CC)c1ccc(C=C2C(=O)NC(=S)NC2=O)cc1`, 108% (inactive).
Regarding `NC(=O)C(Cl)Cl`, the growth was 98.7% (inactive).
Turning to `O=c1[nH]c2cc(Cl)ccc2n1C1CCN(CCCC(c2ccc(F)cc2)c2ccc(F)cc2)CC1`, the growth was 13.1% (inactive).
For `ClCCN(CCCl)c1ccc(C=NCCc2c[nH]c3ccccc23)cc1` the value was 88% (inactive); for `CC(C)(C)N(Cc1ccccc1)N=O`, 102% (inactive); for `N#[N+]c1nc2nc(N)[nH]c(=O)c2[nH]1`, 90% (inactive).
Under `NCCc1cc(O)c(O)cc1O` stands 95.3% (inactive); under `CC(/C=N/N=C(N)N)=N/N=C(N)N`, 74.2% (inactive).
Under `COP(=S)(OC)Oc1ccc(SC)c(C)c1` stands 124% (inactive); under `CNC(=O)Oc1cc(C(C)C)ccc1Sc1ccc(C(C)C)cc1OC(=O)NC`, 84.7% (inactive).
Regarding `CCC1CN1P(=O)(OCCOC)N1CC1CC` (stereo not given), the growth was 123% (inactive).

These data come from PubChem BioAssay (NCI).
